# Assay outcomes: PubChem, National Center for Advancing Translational Sciences (NCATS)
# ATXN2 expr inh – Primary qHTS for Inhibitors of ATXN expression | Potency, µM (doses to about 57 µM), without a hit: top-dose activity change, negative = inhibition, hits mostly inhibitors | HEK-293 ATXN2-luciferase reporter, luminescence, 24 h | 360,000 tested, 0.72% active; note: % is set by controls: 0 for no effect and ±100 for the full control effect; nearly all actives have a fitted effect of over 55% in size
#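 qHTS (up to 57 uM final) was run with 24 h compound exposure of reporter cells at 37 °C. Each well was multiplexed: SteadyGlo luminescence measured ATXN2-luciferase expression after a fluorogenic Gly-Phe-AFC viability readout (25 uM final).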
# TGFb SMAD3 inh – qHTS for Inhibitors of TGF-b; HepG2 CAGA-GFP TGF-b/SMAD3 reporter, GFP fluorescence, 18 h; TGF-beta stimulated, 500 pg/mL final; Potency, µM (highest dose often 46.1 µM), inactives show at the top dose activity, negative = inhibition, actives largely listed as inhibitors; 410,000 tested, 1.2% active; AID 588855, 2011; note: % is set by controls: 0 for no effect and ±100 for the full control effect; nearly all actives have a fitted effect of over 65% in size
#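 HEPG2 CAGA-GFP reporter cells (1000/well, DMEM with 1% FBS) received compounds, then recombinant TGF-beta at 500 pg/mL final for 18 hours at 37 degrees C. Per-cell GFP summed per well was normalised to unstimulated and stimulated DMSO controls before curve fitting.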
# S2 tox – Viability Counterscreen for Primary qHTS for Inhibitors of ATXN expression. AID 651635, 2014. S2 cells (HEK-293 line with an ATXN2-luciferase reporter) viability, CellTiter-Fluor protease fluorescence, 24 h. Potency, µM (highest dose often 56.7 µM), hits mostly cytotoxic. 400,000 tested, 0.49% active; note: nearly all actives have a fitted effect of over 40% in size
# HepG2 viability – qHTS for Inhibitors of TGF-b: Cytotox Counterscreen | HepG2 CAGA-GFP viability, ATP luminescence, 18 h | AID 588856, 2011 | 410,000 tested, 0.76% active | Potency, µM (titrated, usually from 46.1 µM), for the others: at the top dose activity change, negative = cytotoxicity, most hits filed as cytotoxic
#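 HepG2 CAGA-GFP cells (1000/well, DMEM with 1% FBS) received compound, then TGF-beta at 500 pg/mL final, and were incubated 18 hours at 37 degrees C. Viability was read by CellTiter-Glo luminescence. Media-only wells were set as complete cell-killing and DMSO as no toxicity.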
# DT40 TDP1 no CPT – qHTS for Inhibitors of human tyrosyl-DNA phosphodiesterase 1 (TDP1): qHTS in cells in absence of CPT; Potency, µM (series often up to 46.2 µM), for the others: at the top dose activity change, negative = growth inhibition, usual class: inhibitors; 420,000 tested, 15% active; AID 686978, 2013; DT40 Tdp1-/- hTDP1 cells, no CPT, ATP luminescence, 48 h; note: % is set by controls: 0 for no effect and ±100 for the full control effect; nearly all actives have a fitted effect of over 55% in size
#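 Compound effects on proliferation are scored in DT40 Tdp1-/-;hTDP1 cells in the absence of CPT. ATP levels (CellTiter-Glo luminescence) are recorded after a ≥48 hr, 37 °C incubation.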
# DT40 TDP1 CPT – qHTS for Inhibitors of human tyrosyl-DNA phosphodiesterase 1 (TDP1): qHTS in cells in presence of CPT. chicken DT40 Tdp1-/-;hTDP1 cells + 20 nM CPT, ATP luminescence, 48 h. Potency, µM (titrated, usually from 46.2 µM), for inactives: at the top dose activity change, negative = growth inhibition, hits mostly inhibitors. 420,000 tested, 12% active; note: % is set by controls: 0 for no effect and ±100 for the full control effect; nearly all actives have a fitted effect of over 55% in size
#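 Chicken DT40 Tdp1-/- cells complemented with human TDP1, 400 cells/well, exposed to compounds plus 20 nM camptothecin for at least 48 h at 37 C; viability read as ATP content by CellTiter-Glo luminescence.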
# Active calls of the source: *; i = inactive; ? = inconclusive; . = not tested or not shown; [ ] = remark or other dose. Rows were chosen to be rich in hits. Some 17% of all compounds tested hit in one or more screens of this group. Calls come from the whole dose curve; as a rule, active = well fitted curve in the direction sought with a large enough effect; inconclusive = small, poorly fitted or top-dose-only effect, or another doubt; inactive = no such curve, though single readings can be large; an effect the other way counts as inactive or inconclusive. Potency is the fitted concentration of half-maximal effect.
SMILES,ATXN2 expr inh,TGFb SMAD3 inh,S2 tox,HepG2 viability,DT40 TDP1 no CPT,DT40 TDP1 CPT
O=c1[nH]c(C2CCN(S(=O)(=O)c3cccc([N+](=O)[O-])c3)CC2)nc2c1nnn2Cc1ccccc1,0%,0%,i,-18%,?,11%
Cc1ncc2c(c1CNS(=O)(=O)N(C)C)CCN(C(=O)c1ccc(-c3ccc(F)cc3)cc1)C2,.,.,i,.,?,8%[9.04 µM]
CCc1nc2ccc(C(=O)Nc3cc(-c4ccccc4)ccc3OC)cn2c1N(C)CCC(C)C,?,?,?,-108%,21µM*,18µM*
O=C(Nc1ccccc1)Nc1ccc(Br)cc1F,22%,-2%,i,-11%,21µM*,15µM*
COc1cccc(CN(C)C(=O)c2cccc(S(=O)(=O)N3CCN(Cc4ccccc4)CC3)c2)c1OC,-26%,-12%,i,-34%,16µM*,13µM*
Cc1cc(=O)n2nc(N3CCC(C(=O)NCCc4ccc(Cl)cc4)CC3)sc2n1,-8%,7%,i,3%,-13%,-22%
CCCCCCCCCCOCC(O)CN (centres undefined),40µM*,.,40µM*,.,6.7µM*,6.7µM*
CCCOc1ccc(-c2cccc(NS(=O)(=O)c3cccs3)c2)nn1,9%,-26%,?,-26%,?,?
O=C(c1cccs1)N(Cc1ccco1)Cc1cc2ccccc2[nH]c1=O,8%,-8%,?,2%,?,?
Cc1sc2nc(SCC(=O)Nc3c(C)n(C)n(-c4ccccc4)c3=O)n(C)c(=O)c2c1C,-1%,-11%,i,5%,-30%,-26%
COCCNC(=O)C1CCCN(C(=O)COc2ccc(C(C)(C)C)cc2)CC1 (centres undefined),15%,5%,i,2%,?,-21%
CC1CCCN(c2nc3c(c(=O)[nH]c(=O)n3C)n2Cc2ccccc2Cl)C1 (centres undefined),-35%,?,?,-23%,?,15µM*
CCOc1ccc(C(=O)n2cc(C(=O)OC)c3ccccc32)cc1,8%,?,i,2%,13µM*,?
COc1ccc2c(c1)c[n+](C)c1c3cc(OC)c(OC)cc3ccc21,18µM*,.,?,.,1.2µM*,1.2µM*
Cc1ccc(C(=O)N2CCc3ccccc32)cc1[N+](=O)[O-],26%,3%,i,-7%,-20%,-1%
c1ccc2c(CCC3CCNCC3)c[nH]c2c1,.,.,i,.,?,?
C=CCN1C(=O)NC(c2ccc(OC)cc2)(C(F)(F)F)S/C1=C(\C#N)c1nnc(N2CCOCC2)n1-c1ccccc1 (centres undefined),-11%,-30%,i,-10%,-10%,13%
Cc1cc(=O)oc2cc(OCC(=O)Nc3c(Cl)cccc3C(F)(F)F)ccc12,109%,16%,i,-38%,13µM*,?
O=C1CCN(S(=O)(=O)c2ccccc2)N1,5%,3%,i,-3%,9%,-1%
CCCCn1c(N)c(N(CCC(C)C)C(=O)COC(=O)c2cccnc2Cl)c(=O)[nH]c1=O,-4%,-1%,i,-13%,20%,-1%
C=CCC[C@@H](CCCCC)OC(=O)/C=C/[C@@H](O)[C@H](O)C[C@@H](O)CC=C,-23%,.,i,.,?,?
O=C(c1ccccc1)c1ccc(OCC(O)CN2CCN(S(=O)(=O)N3CCCCC3)CC2)cc1 (centres undefined),-10%,2%,i,-31%,18µM*,?
NC(Cc1ccc(C(F)(F)F)cc1)c1csc(NC(=O)Nc2ccccc2)n1 (centres undefined),?,?,.,16µM*,?,13µM*
COc1cccc(C(=O)Nc2c3c(nn2-c2ccc(C)cc2C)CS(=O)(=O)C3)c1OC,-13%,26%,i,3.2µM*,23µM*,?
CCOC(=O)c1ccc(N2C(=O)c3[nH]nc(-c4ccc(OC)cc4)c3C2c2ccccc2Cl)cc1 (centres undefined),5%,-8%,i,-14%,23µM*,18µM*
SMILES,ATXN2 expr inh,TGFb SMAD3 inh,S2 tox,HepG2 viability,DT40 TDP1 no CPT,DT40 TDP1 CPT
O=C(CCn1c(=O)[nH]c2ccsc2c1=O)N1CCN(c2cccc(Cl)c2)CC1,-23%,-6%,?,-16%,?,-11%
CCOC(=O)c1c(C)[nH]c(C(=O)N/N=C\c2ccccc2O)c1C,?,-33%,?,-33%,3.7µM*,4.1µM*
Cc1ccc2nc(-c3ccc(NC(=O)COc4ccc(Br)cc4Br)cc3)sc2c1,.,-43%,.,-26%,1%,-2%
Cc1nc(-c2ccccn2)nc(N(C)c2ccccc2)c1Cl,?,?,i,-42%,2.6µM*,2.6µM*
COc1cccc(-c2cc(NCc3ccccc3OC)ncn2)c1,.,.,.,.,?,4.1µM*
CCc1nc2ccccc2nc1N1CCN(S(=O)(=O)c2ccc(Cl)cc2)CC1,2%,-10%,i,-21%,?,-5%
CCC1Sc2ccccc2N(CC(=O)NCc2ccc(C)cc2)C1=O (centres undefined),.,-34%,.,-22%,23µM*,?
COc1cc(NC(=O)CN2C(=O)C(c3ccccc3)=NC2(C)C)cc(OC)c1,11%,-2%,i,-4%,2%,3%
CC(C)(C)[C@@H]1COC(=O)[C@H](Cc2ccc(F)cc2)C/C=C\C[C@H](CC(=O)N(CCO)Cc2ccccc2)C(=O)N1,-9%,-20%,?,-26%,21µM*,13µM*
CCn1c(O)c(C2=c3ccccc3=NC2=O)c2cc(Br)ccc21,0%,-3%,i,-8%,12µM*,6.5µM*
CC(C)c1ccc(C(=O)NC(=S)NCc2cccnc2)cc1,9%,-9%,i,-25%,16µM*,?
COc1ccc(CCNC(=O)CCc2cn(C)c3ccccc23)c(OC)c1OC,8%,5%,i,4%,-29%,-5%
CCOC(=O)N1CCN(C(=O)c2cc(COc3cccc(C(F)(F)F)c3)on2)CC1,68%,0%,i,-36%,16µM*,?
COc1cc2c(c(OC)c1OC)-c1c(cc3c(c1O)OCO3)C[C@@H](C)[C@@H](C)C2,-10%,?,i,-39%,?,23µM*
Cc1cccc(-c2nc(CCNC(=O)Cc3ccc(F)cc3)cs2)c1,.,0%,.,-9%,23µM*,?
CCCOc1ncnc2c1[nH]c1ccc(OC)cc12,.,0%,i,122%,8.2µM*,6.5µM*
CCOc1ccc(NC(=O)C(CC)n2c(=O)c(-c3ccccc3NC(C)=O)nc3ccccc32)cc1 (centres undefined),-39%,-26%,?,-26%,?,18µM*
CN(Cc1c(F)cccc1Cl)C(=O)c1cccc(S(=O)(=O)NCc2ccccc2)c1,-6%,-2%,?,-20%,18µM*,23µM*
